A short description of test [1]: rapamycin-like changes in RPL19A-GFP expression – cell-based, S. cerevisiae, multiplex flow cytometry, primary screen (AID 1862; in the data active = percent of DMSO control GFP below about 86%;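 note: lower values mimic rapamycin by blocking the RPL19A rise seen in DMSO cells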). The conditions noted are these: S. cerevisiae RPL19A-GFP strain, flow cytometry fluorescence, 3 h; at 10 µM; stronger effect = lower value. (In general: A flow cytometer gives signals particle by particle.)
A short description of test [2]: TOR pathway GLN3 branch reporter MEP2-GFP changes – S. cerevisiae, multiplex flow cytometry, primary screen (AID 1867).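 Note: median GFP channel fluorescence of barcode-gated MEP2-GFP cells measured by flow cytometry.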 The following applies: S. cerevisiae MEP2-GFP strain, 3 h, at 10 µM, stronger effect = higher value, 100% means same as DMSO wells.
Test [3] is described as follows: TOR pathway RTG branch CIT2 reporter changes – S. cerevisiae, GFP fusion, multiplex flow cytometry, primary screen (AID 1870;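 active = percent response above a set limit, the screen-wide mean plus 3 SD, cut at about 130% in these data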;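 note: barcoded CIT2-GFP strain pooled with four other GFP strains with rapamycin as positive control; median GFP fluorescence per well over plate mean of DMSO wells so 100% = DMSO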). The following applies: S. cerevisiae CIT2-GFP expression, 3 h, at 10 µM, stronger effect = higher value.
Test [4] in a line: TOR pathway LAP4-GFP level changes – S. cerevisiae, multiplex flow cytometry, primary screen (AID 1873;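 active = GFP signal, as percent of the solvent control, above the screen mean plus 3 SD, about 149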). The conditions noted are these: S. cerevisiae LAP4-GFP expression, 3 h, at 10 µM, stronger effect = higher value.
Test [5] in a line: yeast AGP1-GFP level changes, GLN3 branch – cell-based, multiplex flow cytometry, S. cerevisiae, primary screen (AID 1887;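 active = GFP signal above the screen-wide mean plus 3 SD, that is over about 124.5% of the solvent control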;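 note: AGP1-GFP fusion strain of S. cerevisiae within a five-strain barcoded multiplex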). The conditions noted are these: 3 h, at 10 µM, stronger effect = higher value.
The nature of test [6]: reduced mouse 2C T cell binding to pMHC/ICAM-1 vesicles – MLPCN validation set, flow cytometry, LFA-1/ICAM-1 modulator project, pilot screen (AID 2523;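 active = response below a set limit, under 55% cells CD8-positive and vesicle-bound, and CD8 cells' 90th-percentile brightness under 279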;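 for vesicle binding response: mean PE anti-B7-1 fluorescence of CD8+ cells relative to row control; 100% = QL9-loaded vesicles with DMSO vehicle in the same plate row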). The conditions noted are these: 2C mouse CD8+ T cells, at 7 µM, stronger effect = lower value; double positive events: measured here: CD8+/vesicle+ event percentage.
For test [7], the target named is Integrin beta-1 (Homo sapiens) + Integrin alpha-4 (Homo sapiens) (UniProt P13612+P05556). As to the kind of experiment: alpha4beta1 integrin LIBS antibody binding reduction – U937 cells, HUTS-21 mAb, flow cytometry, validation set, VLA-4 allosteric modulator project, pilot screen (AID 2674;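 active = inhibition above 50%, about 3 SD of the validation set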;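 note: antibody binding induced by the VLA-4 ligand LDV present at three times its Kd; 0% = LDV ligand with antibody and no compound and 100% = antibody without LDV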). The conditions noted are these: HUTS-21 LIBS mAb binding, at 6.7 µM, stronger effect = higher value, binding induced by LDV ligand.
Sequence of Integrin beta-1 (Homo sapiens) + Integrin alpha-4 (Homo sapiens) (P05556 whole entry, looked up): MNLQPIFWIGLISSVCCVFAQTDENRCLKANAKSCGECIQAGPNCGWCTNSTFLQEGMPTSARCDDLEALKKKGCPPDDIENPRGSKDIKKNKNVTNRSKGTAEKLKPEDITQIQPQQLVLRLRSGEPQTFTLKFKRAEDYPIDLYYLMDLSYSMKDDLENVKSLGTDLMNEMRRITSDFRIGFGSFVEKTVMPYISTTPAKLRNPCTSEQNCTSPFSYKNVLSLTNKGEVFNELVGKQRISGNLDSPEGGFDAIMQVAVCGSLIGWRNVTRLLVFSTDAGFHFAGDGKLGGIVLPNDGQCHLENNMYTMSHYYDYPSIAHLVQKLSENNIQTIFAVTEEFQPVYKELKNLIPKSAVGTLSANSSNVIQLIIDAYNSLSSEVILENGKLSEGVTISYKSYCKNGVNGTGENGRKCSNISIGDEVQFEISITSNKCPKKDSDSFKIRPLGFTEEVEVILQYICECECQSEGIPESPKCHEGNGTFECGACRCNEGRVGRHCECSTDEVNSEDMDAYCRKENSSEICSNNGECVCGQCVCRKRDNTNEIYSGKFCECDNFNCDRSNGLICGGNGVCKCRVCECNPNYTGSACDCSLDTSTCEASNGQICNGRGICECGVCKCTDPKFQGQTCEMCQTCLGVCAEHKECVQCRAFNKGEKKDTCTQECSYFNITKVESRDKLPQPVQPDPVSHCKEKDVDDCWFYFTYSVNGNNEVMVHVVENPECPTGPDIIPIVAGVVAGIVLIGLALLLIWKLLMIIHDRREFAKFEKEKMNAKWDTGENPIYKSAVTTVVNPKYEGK
Sequence of Integrin beta-1 (Homo sapiens) + Integrin alpha-4 (Homo sapiens) (P13612 whole entry, looked up): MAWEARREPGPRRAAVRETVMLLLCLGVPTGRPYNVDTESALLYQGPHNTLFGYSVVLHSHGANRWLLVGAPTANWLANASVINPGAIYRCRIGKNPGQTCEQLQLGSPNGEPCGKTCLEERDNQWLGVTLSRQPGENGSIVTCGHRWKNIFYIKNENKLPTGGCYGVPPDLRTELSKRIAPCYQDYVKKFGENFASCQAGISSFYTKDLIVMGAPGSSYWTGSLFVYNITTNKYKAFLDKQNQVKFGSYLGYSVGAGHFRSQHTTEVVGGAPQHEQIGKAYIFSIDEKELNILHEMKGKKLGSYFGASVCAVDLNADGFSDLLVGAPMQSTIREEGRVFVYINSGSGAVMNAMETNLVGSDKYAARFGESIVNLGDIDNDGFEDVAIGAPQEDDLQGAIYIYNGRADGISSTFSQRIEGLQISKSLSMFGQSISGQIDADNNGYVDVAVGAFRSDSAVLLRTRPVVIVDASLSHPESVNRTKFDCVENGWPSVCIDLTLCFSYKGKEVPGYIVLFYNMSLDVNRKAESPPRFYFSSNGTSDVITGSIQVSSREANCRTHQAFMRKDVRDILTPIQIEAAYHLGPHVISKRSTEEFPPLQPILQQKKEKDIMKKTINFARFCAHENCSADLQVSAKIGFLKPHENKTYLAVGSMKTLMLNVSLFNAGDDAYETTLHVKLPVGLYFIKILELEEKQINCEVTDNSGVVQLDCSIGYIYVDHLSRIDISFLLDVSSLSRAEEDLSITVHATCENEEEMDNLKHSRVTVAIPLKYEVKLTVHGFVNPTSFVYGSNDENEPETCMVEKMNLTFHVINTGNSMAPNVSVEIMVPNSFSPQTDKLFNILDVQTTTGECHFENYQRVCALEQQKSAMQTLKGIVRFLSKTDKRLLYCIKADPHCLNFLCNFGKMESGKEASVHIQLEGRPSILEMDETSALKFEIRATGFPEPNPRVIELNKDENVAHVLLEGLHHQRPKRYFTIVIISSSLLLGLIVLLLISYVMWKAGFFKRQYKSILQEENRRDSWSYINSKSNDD

Test [8] is described as follows: calorie-restriction mimetic ROS inhibitors, yeast – validation compound set, pilot screen (AID 2706;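 active = superoxide response below 65% of plate, a cut near 3 SD across the whole screen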;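 note: yeast exposed to compound for one week at 30 degrees C before staining; 100% = mean of all compound wells on the same plate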). The following applies: S. cerevisiae aging, superoxide DHE fluorescence; at 10 µM; stronger effect = lower value.
For test [9], the target named is Beta-adrenergic receptor kinase 1 (Homo sapiens) (UniProt P25098). Nature of the test: GRK2 binders displacing RNA aptamer, biochemical, validation, human GRK2, bead flow cytometry (AID 488806;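 active = aptamer binding inhibition above 30%, about 3 SD of noise from non-fluorescent compounds; inactive = inhibition at or below 30%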). The following applies: bead-bound GRK2, FAM-aptamer displacement, at 10 µM, stronger effect = higher value.
Sequence of Beta-adrenergic receptor kinase 1 (Homo sapiens) (P25098 whole entry, looked up): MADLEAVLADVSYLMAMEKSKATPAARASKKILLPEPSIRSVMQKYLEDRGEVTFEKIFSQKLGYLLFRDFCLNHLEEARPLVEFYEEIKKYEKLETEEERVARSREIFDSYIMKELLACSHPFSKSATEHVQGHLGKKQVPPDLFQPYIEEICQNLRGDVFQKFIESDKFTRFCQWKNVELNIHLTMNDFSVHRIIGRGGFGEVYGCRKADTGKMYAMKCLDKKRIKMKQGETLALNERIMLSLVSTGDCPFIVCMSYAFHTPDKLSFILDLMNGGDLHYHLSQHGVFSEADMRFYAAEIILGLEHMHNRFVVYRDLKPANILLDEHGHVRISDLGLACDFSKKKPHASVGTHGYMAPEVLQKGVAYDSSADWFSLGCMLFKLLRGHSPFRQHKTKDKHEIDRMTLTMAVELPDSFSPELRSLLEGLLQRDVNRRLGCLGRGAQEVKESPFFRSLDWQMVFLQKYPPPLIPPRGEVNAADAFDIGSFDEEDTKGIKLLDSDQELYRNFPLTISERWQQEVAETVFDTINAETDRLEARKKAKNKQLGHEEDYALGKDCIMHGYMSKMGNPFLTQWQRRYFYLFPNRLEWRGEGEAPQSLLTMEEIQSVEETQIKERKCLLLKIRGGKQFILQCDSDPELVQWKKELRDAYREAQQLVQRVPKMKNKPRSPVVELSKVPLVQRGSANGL
The target in test [10] is Beta-2 adrenergic receptor (Homo sapiens) (UniProt P07550). Nature of the test: agonist-induced loss of surface beta2AR – cell-based, FAP fluorogen, flow cytometry, validation set, pilot screen (AID 504459;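 active = percent response above 42, roughly 3 SD of non-fluorescent test compounds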;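 note: agonist-driven loss of surface beta2AR via internalization measured by FAP dye flow cytometry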). The following applies: Am2.2-beta2AR cells, at 10 µM, stronger effect = higher value.
Sequence of Beta-2 adrenergic receptor (Homo sapiens) (P07550 whole entry, looked up): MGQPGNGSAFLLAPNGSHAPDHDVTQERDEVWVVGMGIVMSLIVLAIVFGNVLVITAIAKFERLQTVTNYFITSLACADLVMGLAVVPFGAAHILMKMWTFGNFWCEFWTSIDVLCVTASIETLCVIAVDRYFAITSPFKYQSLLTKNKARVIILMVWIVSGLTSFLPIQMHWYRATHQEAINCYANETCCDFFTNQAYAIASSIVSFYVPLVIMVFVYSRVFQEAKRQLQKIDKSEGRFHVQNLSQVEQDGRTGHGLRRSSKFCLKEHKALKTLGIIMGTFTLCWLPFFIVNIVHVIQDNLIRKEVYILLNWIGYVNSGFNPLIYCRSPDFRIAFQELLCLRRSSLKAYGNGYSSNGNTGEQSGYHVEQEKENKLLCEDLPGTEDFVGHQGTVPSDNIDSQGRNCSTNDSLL
The target of test [11] is AP-2 complex subunit beta (Homo sapiens) (UniProt P63010). Nature of the test: beta-arrestin/AP2 interaction blockers – biochemical, validation set, GST-AP2 beads, flow cytometry, pilot screen (AID 504541;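 active = inhibition above 54%, about 3 SD of non-fluorescent compounds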;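 note: AP2 carries R879A mutation and is captured from E. coli lysate; bead-bound FITC arrestin peptide fluorescence measuring arrestin peptide binding to AP2; 0% = DMSO wells and 100% = excess unlabeled arrestin peptide control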). The conditions noted are these: FITC arrestin peptide, at 10 µM, stronger effect = higher value, AP2 beta2 appendage fragment, R879A mutant.
Sequence of AP-2 complex subunit beta (Homo sapiens) (P63010 whole entry, looked up, the tested form may be a part, one chain of several): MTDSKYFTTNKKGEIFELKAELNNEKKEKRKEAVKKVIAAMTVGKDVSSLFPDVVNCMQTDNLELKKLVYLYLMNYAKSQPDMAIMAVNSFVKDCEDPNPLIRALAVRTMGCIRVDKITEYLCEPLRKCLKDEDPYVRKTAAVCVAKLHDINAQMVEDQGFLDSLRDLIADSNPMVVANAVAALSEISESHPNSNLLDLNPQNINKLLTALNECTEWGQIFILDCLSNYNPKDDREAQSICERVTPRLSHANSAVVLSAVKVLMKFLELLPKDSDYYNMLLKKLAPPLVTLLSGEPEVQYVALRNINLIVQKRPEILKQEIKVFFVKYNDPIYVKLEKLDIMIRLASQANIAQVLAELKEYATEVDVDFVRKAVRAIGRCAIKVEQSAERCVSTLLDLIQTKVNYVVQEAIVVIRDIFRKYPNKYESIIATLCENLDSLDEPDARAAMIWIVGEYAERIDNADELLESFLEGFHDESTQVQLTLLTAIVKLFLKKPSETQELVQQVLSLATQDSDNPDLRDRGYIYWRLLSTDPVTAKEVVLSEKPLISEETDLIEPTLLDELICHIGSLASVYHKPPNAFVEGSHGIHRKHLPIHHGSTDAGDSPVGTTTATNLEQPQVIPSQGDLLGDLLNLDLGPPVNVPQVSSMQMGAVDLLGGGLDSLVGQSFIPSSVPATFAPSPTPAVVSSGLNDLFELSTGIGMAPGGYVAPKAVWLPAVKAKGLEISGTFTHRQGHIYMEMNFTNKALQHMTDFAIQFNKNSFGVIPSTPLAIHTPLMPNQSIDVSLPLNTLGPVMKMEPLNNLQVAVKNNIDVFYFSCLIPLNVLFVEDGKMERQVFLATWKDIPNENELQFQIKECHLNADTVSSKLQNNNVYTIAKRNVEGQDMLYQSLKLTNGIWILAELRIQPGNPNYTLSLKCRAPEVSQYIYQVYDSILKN
The nature of test [12]: cytosolic pH regulators acting via V-ATPase – S. cerevisiae, pHLuorin, HTS validation (AID 504600; in the data active = response above about 15%;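 note: plate controls were DMSO for no effect and reference compound for full effect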). The following applies: V-ATPase proton transport, at 10 µM, stronger effect = higher value.
For test [13], the system named is anti-desmoglein-3 scFv antibody binding to human DSG3. As to the kind of experiment: blockers of pathogenic pemphigus antibody–desmoglein-3 binding – biochemical, validation compound set, bead-based, flow cytometry, pilot screen (AID 588368;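 active = binding below the plate cutoff, the plate median minus 3 SD, with a reading above zero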;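 note: signal is the median channel fluorescence of bead-bound GFP antibody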). The conditions noted are these: Protein G beads, DSG3-Fc, scFv-GFP binding, at 10 µM, stronger effect = lower value.
The nature of test [14]: Nile Red efflux blockade in pump-expressing yeast – validation compound set, multiplex, phenotypic, pilot screen (AID 588506;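 active = efflux inhibition above 0.42, the validation set average plus 4 SD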;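 note: Nile Red retained in cells so higher fluorescence means more efflux inhibition; 0 = negative control wells and 1 = enniatin B 25 µM full block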). The conditions noted are these: S. cerevisiae pump-expressing triplex, Nile Red efflux flow cytometry; at 10 µM; stronger effect = higher value; the pumps come from Candida albicans.
Test [15] has as its target ATP-binding cassette sub-family B member 6 (Homo sapiens) (UniProt Q9NP58). As to the kind of experiment: blockers of ABCB6-driven porphyrin uptake – K562-ABCB6 cells, flow cytometry, validation set, pilot screen (AID 588550;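 active = inhibition above the screen-wide mean plus 3 SD, about 51%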;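 note: 0% = DMSO wells and 100% = benzethonium chloride 70 µM positive control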). The following applies: K562-ABCB6 porphyrin accumulation, 1 h, at 10 µM, stronger effect = higher value.
Test [16] can be described thus: AML differentiation inducers, ER-HoxA9 marrow cells – cell-based, GFP/MAC1 double positive, flow cytometry, validation set, primary screen (AID 588685;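 active = differentiation response of at least 50%, scaled between solvent and reference control, from cells with both markers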;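 note: compound exposure lasts four days before antibody staining and flow analysis; 0% = DMSO wells and 100% = 5 µM fulvestrant positive control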). The conditions noted are these: stronger effect = higher value, normalized: vehicle 0, fulvestrant 100.

Each structure is given as a SMILES string. Inconclusive results are not listed. Calls of active or inactive are those of the source.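 Rule for the calls, unless noted: active = GFP response, as percent of the DMSO control, above the screen-wide mean plus 3 SD, about 139; inconclusive = no response measured because the compound's own fluorescence interfered; inactive = the rest.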

A word on the inhibition: it is the drop in the measured response relative to a control, in per cent.

Sequence of ATP-binding cassette sub-family B member 6 (Homo sapiens) (Q9NP58 whole entry, looked up): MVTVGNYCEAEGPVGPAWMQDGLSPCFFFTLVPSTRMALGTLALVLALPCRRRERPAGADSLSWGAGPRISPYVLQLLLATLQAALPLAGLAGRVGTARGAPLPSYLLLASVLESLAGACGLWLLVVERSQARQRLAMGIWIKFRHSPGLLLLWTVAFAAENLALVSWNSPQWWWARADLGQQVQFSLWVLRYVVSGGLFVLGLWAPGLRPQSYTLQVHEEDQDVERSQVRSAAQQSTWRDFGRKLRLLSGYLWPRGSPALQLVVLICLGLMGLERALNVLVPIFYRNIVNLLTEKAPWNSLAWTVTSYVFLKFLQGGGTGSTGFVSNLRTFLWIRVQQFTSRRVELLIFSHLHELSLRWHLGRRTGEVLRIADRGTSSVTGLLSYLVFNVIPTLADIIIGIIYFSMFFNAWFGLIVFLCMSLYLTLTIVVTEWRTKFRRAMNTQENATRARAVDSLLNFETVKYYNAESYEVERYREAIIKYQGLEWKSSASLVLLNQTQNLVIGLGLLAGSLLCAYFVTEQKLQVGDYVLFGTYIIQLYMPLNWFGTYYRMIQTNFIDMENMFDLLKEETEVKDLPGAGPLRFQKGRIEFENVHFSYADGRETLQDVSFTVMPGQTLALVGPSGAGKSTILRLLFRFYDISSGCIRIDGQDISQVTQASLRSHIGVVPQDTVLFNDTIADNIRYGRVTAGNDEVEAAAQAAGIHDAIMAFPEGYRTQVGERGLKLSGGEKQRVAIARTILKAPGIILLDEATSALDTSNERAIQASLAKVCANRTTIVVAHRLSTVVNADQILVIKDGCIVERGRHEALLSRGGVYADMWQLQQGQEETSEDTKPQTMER

Regarding `O=C(CSCc1ccccc1)NCCCN1CCOCC1`, the percent of DMSO control GFP in test [1] was 97.9% (inactive). Also, the GFP response vs DMSO in test [2] is 106% (inactive); in [4], 98% (inactive). The percent response of DMSO control in test [3] was 104% (inactive). Also, in test [5], the GFP response, % of DMSO was 107% (inactive). Besides, in test [6], the double positive events was determined as 62.4%. In addition, the vesicle binding response in [6] was 197% (inactive). For the same molecule, the inhibition in test [7] was 12.3% (inactive); in [11] it was -9.56% (inactive); in test [15], 15% (inactive). The superoxide response (% of plate) in test [8] is 114% (inactive). In addition, the aptamer binding inhibition in test [9] was 3% (inactive). Further, the response in [10] is -1.38% (inactive); in test [12], 3.45% (inactive). The binding (% of control) in [13] was 102% (inactive). For the same molecule, the efflux inhibition (fraction of control) in [14] was 0.17 (inactive). Besides, the differentiation response in test [16] is -14.8% (inactive).
As to `CCOC(=O)C1CCCN(Cc2nc(Cc3cccc(F)c3)no2)C1` (stereo not drawn), in test [1], the percent of DMSO control GFP was 99.1% (inactive). In addition, the GFP response vs DMSO in [2] was 92.6% (inactive); in test [4] it was 94.8% (inactive). Moreover, in test [3], the percent response of DMSO control was 92.4% (inactive). The GFP response, % of DMSO in test [5] is 87.2% (inactive). In addition, the double positive events in test [6] amounted to 58.5%. The vesicle binding response in [6] was 172% (inactive). In addition, the figures for the inhibition in test [7], in test [11] and in [15] were 5.61% (inactive), 3.77% (inactive) and 10% (inactive), respectively. In addition, the superoxide response (% of plate) in [8] was 90.5% (inactive). Moreover, the aptamer binding inhibition in test [9] was -1% (inactive). Further, the figures for the response in [10] and in test [12] were 20.7% (inactive) and -3.88% (inactive), respectively. Moreover, the binding (% of control) in test [13] is 106% (inactive). Also, in [14], the efflux inhibition (fraction of control) is 0.1 (inactive). Further, the differentiation response in test [16] is 8.59% (inactive).
For the molecule `CC(C)COC(=O)C1C(=O)CC(C)(O)C(C(=O)OCC(C)C)C1c1cccnc1` (stereo not drawn), the percent of DMSO control GFP in test [1] is 90.4% (inactive). The GFP response vs DMSO in test [2] is 118% (inactive); in [4], 74.3% (inactive). In test [3], the percent response of DMSO control was 102% (inactive). For the same molecule, the GFP response, % of DMSO in [5] was 88.4% (inactive). Moreover, in test [6], the double positive events came to 59.8%. For the same molecule, the vesicle binding response in [6] was 203% (inactive). Also, the inhibition in [7] was 8.4% (inactive); in test [11], 2.38% (inactive); in test [15] it was 18% (inactive). Further, the superoxide response (% of plate) in test [8] is 113% (inactive). For the same molecule, the aptamer binding inhibition in test [9] was 2% (inactive). Further, the response in test [10] is -11.2% (inactive); in [12] it was 2.35% (inactive). The binding (% of control) in test [13] is 102% (inactive). Further, the efflux inhibition (fraction of control) in test [14] was -0.06 (inactive). Moreover, the differentiation response in [16] was -3.28% (inactive).
Take `Cc1ccc2ncnc(NCCCCCC(=O)O)c2c1`: in test [1], the percent of DMSO control GFP was 105% (inactive). Moreover, the GFP response vs DMSO is 103% (inactive) in test [2] and 106% (inactive) in [4]. The percent response of DMSO control in test [3] is 105% (inactive). Moreover, the GFP response, % of DMSO in [5] is 108% (inactive). Besides, the double positive events in test [6] amounted to 64.6%. In addition, the vesicle binding response in test [6] was 130% (inactive). The inhibition in test [7] is 8.29% (inactive); in test [11] it was 13.1% (inactive); in test [15] it was 4% (inactive). The superoxide response (% of plate) in [8] was 114% (inactive). Besides, the aptamer binding inhibition in test [9] was -1% (inactive). Moreover, the response was 0.4% (inactive) in [10] and 5.01% (inactive) in test [12]. Besides, the binding (% of control) in test [13] is 101% (inactive). For the same molecule, the efflux inhibition (fraction of control) in test [14] is 0.135 (inactive). The differentiation response in test [16] was -14.8% (inactive).

The values are drawn from PubChem BioAssay.
